Test systems include HCT-15 colon; HT29 colon; SNB-75 CNS; SNB-19 CNS; U251 CNS; PC-3 prostate; SK-MEL-5 melanoma; UACC-62 melanoma; LOX IMVI melanoma; SK-MEL-28 melanoma; SK-MEL-2 melanoma; EKVX NSCLC; SN12C renal; UO-31 renal; TK-10 renal; ACHN renal; CAKI-1 renal; A498 renal; CCRF-CEM leukemia; MOLT-4 leukemia.
Holding throughout (experiment): NCI-60 one-dose screen, 48 h (100 = growth as untreated, 0 = no growth, -100 = all killed)
Conditions in all cases: 10 µM unless noted

This is part of a sample that, as a whole, favours compounds with a hit. Of some 83,000 tested, about 20% had one in any assay.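 For each line, cells grew in 96-well plates with the test compound present at a single concentration for 48 hours.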 Unmarked numbers belong to inactive results. Activity calls are given as the source filed them. The calls were made as follows: active = growth percent below 10; inactive = the rest.

As for `Cc1ccc(NC(=O)/C=C/c2ccc(OCCCOc3ccc4c(C)cc(=O)oc4c3)cc2)cc1`, the growth was 85.5% in the experiment with HCT-15 colon; 71.3% with HT29 colon; -6.2% (active) in the experiment on SNB-75 CNS; 38.2% in the experiment on SNB-19 CNS; 71.6% in the experiment on U251 CNS; 74.5% in the experiment with PC-3 prostate. Also, the growth was 76.9% in the experiment with SK-MEL-5 melanoma; 93% with UACC-62 melanoma; 68.8% with LOX IMVI melanoma; 59.9% with SK-MEL-28 melanoma; 58% in the experiment with SK-MEL-2 melanoma; 83.1% with EKVX NSCLC. The growth with SN12C renal is 73.3%; in the experiment on UO-31 renal, 39.6%; in the experiment with TK-10 renal it was 91.5%; with ACHN renal, 17.7%; in the experiment on CAKI-1 renal, 51%; in the experiment on A498 renal, 45.2%. In addition, the growth was 99.1% in the experiment with CCRF-CEM leukemia and 103% with MOLT-4 leukemia.

For `NC(=O)c1c(NC(=O)c2ccc(C(F)(F)F)cc2)sc2c1CCC(=O)C2`, the growth with HCT-15 colon is -21.2% (active); in the experiment with HT29 colon, 0.0943% (active); with SNB-75 CNS, -7.54% (active); in the experiment with SNB-19 CNS it was 16.3%; with U251 CNS, 7.99% (active); in the experiment with PC-3 prostate, -6.96% (active). Besides, the growth was -27.2% (active) in the experiment with SK-MEL-5 melanoma; -24.9% (active) with UACC-62 melanoma; -37.2% (active) with LOX IMVI melanoma; 4.03% (active) in the experiment on SK-MEL-28 melanoma; 51.3% in the experiment with SK-MEL-2 melanoma; 24.8% with EKVX NSCLC. Moreover, the growth with SN12C renal is 12.4%; in the experiment on UO-31 renal, -86.4% (active); with TK-10 renal, 17%; with ACHN renal, -47.1% (active); with CAKI-1 renal, -24.3% (active); in the experiment on A498 renal, 89.4%. The growth with CCRF-CEM leukemia is -4.99% (active); in the experiment on MOLT-4 leukemia it was 4.59% (active).

As to `Cc1c(C(=O)/C=C/c2ccc(Cl)cc2)nnn1-c1ccc2oc(=O)ccc2c1`, the growth is 87.3% in the experiment with HCT-15 colon; 101% in the experiment with HT29 colon; 104% in the experiment on SNB-75 CNS; 96.3% in the experiment on SNB-19 CNS; 96.7% with U251 CNS; 92% in the experiment on PC-3 prostate. The growth in the experiment with SK-MEL-5 melanoma is 97.7%; with UACC-62 melanoma, 83.6%; in the experiment with LOX IMVI melanoma it was 80.7%; in the experiment with SK-MEL-28 melanoma, 106%; in the experiment with SK-MEL-2 melanoma it was 110%; in the experiment on EKVX NSCLC, 91.2%. For the same molecule, the growth is 92.3% with SN12C renal; 73.4% in the experiment with UO-31 renal; 104% in the experiment with TK-10 renal; 94.6% in the experiment on ACHN renal; 88.6% in the experiment with CAKI-1 renal; 103% with A498 renal. The values for the growth in the experiment on CCRF-CEM leukemia and in the experiment with MOLT-4 leukemia were 92.3% and 98.9%, respectively.

Consider `N#Cc1nc(-c2ccc(Cl)cc2)oc1N1CCC(S(=O)(=O)N2CCOCC2)CC1`, for which the growth is 105% with HCT-15 colon; 98% with HT29 colon; 94.2% with SNB-75 CNS; 92.2% in the experiment on SNB-19 CNS; 102% in the experiment with U251 CNS; 95.4% in the experiment on PC-3 prostate. The growth with SK-MEL-5 melanoma is 98.1%; in the experiment on UACC-62 melanoma, 94.1%; in the experiment on LOX IMVI melanoma, 81.7%; in the experiment with SK-MEL-28 melanoma, 101%; in the experiment on SK-MEL-2 melanoma, 114%; in the experiment with EKVX NSCLC, 105%. The growth with SN12C renal is 94.1%; with UO-31 renal, 73.2%; in the experiment on TK-10 renal, 113%; in the experiment with ACHN renal, 100%; with CAKI-1 renal, 89.7%; in the experiment with A498 renal, 102%. Further, the results for the growth in the experiment on CCRF-CEM leukemia and with MOLT-4 leukemia were 108% and 104%, respectively.

`Cn1cc(-c2nn3cc(-c4ccncc4)nc3s2)c2cc(Br)ccc21`: the growth is 18% in the experiment on HCT-15 colon; 4.54% (active) in the experiment with HT29 colon; 45.9% with SNB-75 CNS; 81.7% with SNB-19 CNS; 54.7% with U251 CNS; 30.2% in the experiment with PC-3 prostate. Moreover, the growth with SK-MEL-5 melanoma was 57.9%; in the experiment with UACC-62 melanoma, 61.5%; in the experiment with LOX IMVI melanoma, 52.5%; in the experiment with SK-MEL-28 melanoma, 94.2%; with SK-MEL-2 melanoma, 75.2%; in the experiment on EKVX NSCLC, 45.7%. The growth was 67.7% in the experiment on SN12C renal; 39.3% in the experiment on UO-31 renal; 113% in the experiment with TK-10 renal; 68.9% in the experiment on ACHN renal; 56.5% with CAKI-1 renal; 81.4% with A498 renal. Further, the growth is 29.7% with CCRF-CEM leukemia and 12.9% in the experiment on MOLT-4 leukemia.

In the case of `Cc1ccccc1N1CCN(C2=C(Cl)C(=O)c3ncccc3C2=O)CC1`, the growth in the experiment on HCT-15 colon was 4.38% (active); with HT29 colon it was 94.9%; with SNB-75 CNS it was 82.6%; in the experiment on SNB-19 CNS, 74.9%; in the experiment with U251 CNS it was 71.3%; in the experiment on PC-3 prostate it was 66.1%. Besides, the growth is 88.8% in the experiment with SK-MEL-5 melanoma; 66.2% with UACC-62 melanoma; 1.19% (active) in the experiment with LOX IMVI melanoma; 35.9% in the experiment with SK-MEL-28 melanoma; 81.1% in the experiment with SK-MEL-2 melanoma; 95.4% in the experiment with EKVX NSCLC. Besides, the growth with SN12C renal is 70.1%; in the experiment with UO-31 renal it was 2.66% (active); with TK-10 renal, 68.7%; in the experiment with ACHN renal, -22.6% (active); in the experiment with CAKI-1 renal, 25.4%; in the experiment with A498 renal, 111%. Further, the growth with CCRF-CEM leukemia was 0.314% (active); with MOLT-4 leukemia, 10.4%.

For `CC1=C(C)C(=O)C(Nc2cccc(C)c2)=C(Br)C1=O`, the growth with HCT-15 colon is 98.4%; in the experiment with HT29 colon, 105%; in the experiment on SNB-75 CNS it was 67.7%; in the experiment with SNB-19 CNS it was 101%; with U251 CNS, 101%; with PC-3 prostate, 78.5%. The growth with SK-MEL-5 melanoma is 90.5%; with UACC-62 melanoma it was 94.4%; with LOX IMVI melanoma, 58.1%; with SK-MEL-28 melanoma, 115%; with SK-MEL-2 melanoma, 117%; in the experiment with EKVX NSCLC it was 68.7%. For the same molecule, the growth in the experiment on SN12C renal was 96.9%; with UO-31 renal, 80.2%; in the experiment on TK-10 renal, 152%; in the experiment with ACHN renal, 95.7%; in the experiment on CAKI-1 renal, 99.3%; with A498 renal, 95.5%. Besides, the figures for the growth in the experiment on CCRF-CEM leukemia and with MOLT-4 leukemia were 16.5% and -29.9% (active), respectively.

For the molecule `O=C(CSc1nnc(-c2ccc(Cl)cc2)n1-c1ccccc1)Nc1ccc(Cl)cc1`, the growth with HCT-15 colon is 81.5%; in the experiment on HT29 colon, 62.6%; with SNB-75 CNS, -11.2% (active); in the experiment on SNB-19 CNS it was 59.6%; in the experiment with U251 CNS, 32.7%; in the experiment on PC-3 prostate, 61.4%. Further, the growth with SK-MEL-5 melanoma is 82.2%; in the experiment with UACC-62 melanoma it was 76.1%; with LOX IMVI melanoma, 10.8%; with SK-MEL-28 melanoma, 71.2%; in the experiment with SK-MEL-2 melanoma, 87.3%; in the experiment on EKVX NSCLC, 49.7%. The growth is 16.3% with SN12C renal; 12% in the experiment on UO-31 renal; -6.39% (active) in the experiment on TK-10 renal; -2.97% (active) in the experiment on ACHN renal; 50.9% in the experiment with CAKI-1 renal; 41.4% with A498 renal. The growth was 53.9% in the experiment on CCRF-CEM leukemia and 84.6% with MOLT-4 leukemia.

For the origin of these results see PubChem BioAssay (NCI).
